# Screen size: about 330,000 compounds; about 4,100 (1.2%) were called active. The sample holds actives, similar compounds and a random draw of the others, so the mix is not that of the screen. Values without a mark were called inactive. Rule as the data show it: active = inhibition above about 50%; inactive = the rest.
# Target: Sentrin-specific protease 8 (Homo sapiens) (UniProt Q96LD8)
# Assay: SENP8 protease inhibitors, primary screen, biochemical, luminescence (AID 2540)
# Details: purified SENP8, Z-RLRGG-aminoluciferin cleavage, at 10 µM, stronger effect = higher value
# Sequence of Sentrin-specific protease 8 (Homo sapiens) (Q96LD8 whole entry, looked up): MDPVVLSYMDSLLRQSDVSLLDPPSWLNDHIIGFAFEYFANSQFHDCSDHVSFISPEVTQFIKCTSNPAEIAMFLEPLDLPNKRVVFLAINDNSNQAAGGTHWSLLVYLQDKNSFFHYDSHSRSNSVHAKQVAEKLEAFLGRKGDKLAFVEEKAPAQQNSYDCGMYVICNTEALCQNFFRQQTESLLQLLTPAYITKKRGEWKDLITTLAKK
row,SMILES,inhibition
1,O=C(O)c1c(NC(=O)N2CCCC2)sc2c1CCCC2,-9.81%
2,CCC1Nc2ncnc(N3CCN(c4ccccc4)CC3)c2N(Cc2ccc(Cl)cc2)C1=O (centres undefined),-14%
3,Fc1cccc(Cl)c1COc1ccc(-c2nnco2)cc1,-0.803%
4,CCOc1ccc(C(=O)Nc2cccc(SC)c2)cc1,82.4% (active)
5,CCCCn1c(N)c(N(CC(C)C)C(=O)CN(C)S(=O)(=O)c2ccc(F)cc2)c(=O)[nH]c1=O,2.26%
6,CCN1C(=O)C(C(=O)NC(C)c2ccccc2)C2CC1(C)Oc1ccccc12 (centres undefined),7.17%
7,COc1ccc(C2=NN(c3nc4ccccc4s3)C(=O)C2)cc1,10.1%
8,COc1ccccc1C1CC(=O)n2c(nc(-c3ccccc3)c2-c2ccccc2)S1 (centres undefined),-4.43%
9,Cc1cccc(C)c1NC(=O)CNC(=O)c1ccc2c(c1)OCCO2,-10.7%
10,COc1cccc(NC(=O)c2ccc3c(SCC(=O)O)c4c(nc3c2)CCCC4)c1,-3.32%
11,COC(=O)c1ccc(/C=C/c2c(-c3ccc(OC)cc3)sc3ccccc23)cc1,-2.53%
12,O=C1c2ccccc2-c2ncnc3c(N4CCOCC4)cc(N4CCOCC4)c1c23,-2.88%
13,Cc1cccc(NC(=O)/C=C/c2ccc3c(c2)OCO3)n1,73.5% (active)
14,CCCC(C(=O)n1nc(C)cc1C)C(NS(=O)(=O)c1ccc(C)cc1)c1ccccc1 (centres undefined),-2.3%
15,NC(=O)[C@H]1CC2(CC(c3cccc(NC(=O)[C@H]4CCC(=O)N4)c3)=NO2)CN1C(=O)c1ccccc1C(=O)c1ccccc1 (some centres undefined),2.84%
16,Clc1ccccc1SCc1nc2ccccc2[nH]1,14.7%
17,O=C(COC(=O)c1ccc(O)cc1O)NNC(=O)c1cccs1,-4.38%
18,CCN1CCN(c2nc(Nc3cccc(F)c3)nc(N)c2[N+](=O)[O-])CC1,-4.79%
19,Cc1ccc(Nc2nc(C)cc(C)c2C(N)=O)cc1,5.13%
20,O=C(Nc1ccc(N2CCOCC2)cc1)c1ccc2c(c1)OCO2,12.3%
21,COc1ccc(N2C(=O)CCC(C(=O)Nc3ccccn3)C2c2ccc(OC)c(OC)c2)cc1 (centres undefined),-4.67%
22,CC(C)n1c(COc2ccccc2)nc2ccccc21,-6.45%
23,Cc1ccc(/C=N/NC(=S)NC2CCCCC2)o1,-5.05%
24,Cc1c(-c2ccccc2)n[nH]c1C(=O)N=Nc1c(O)[nH]c2ccccc12,21.6%

row,SMILES,inhibition
1,Cn1cccc1C(=O)OCC(=O)NCCc1ccccc1,-2.12%
2,COCCN(CCOC)S(=O)(=O)NC[C@H]1O[C@@H](n2cnc3c(N)ncnc32)[C@H](O)[C@@H]1O,3.39%
3,O=C(N/N=C/c1ccc(OC(=O)c2ccccc2Cl)cc1)c1ccc(O)cc1,1.64%
4,COc1cc(SC)ccc1C(=O)Nc1nc(C)cs1,97.6% (active)
5,Cc1ccc(N/C=C/C(=O)c2ccccc2)cc1C,88.8% (active)
6,O=c1c2cc(-c3ccccc3)sc2nc2n1N=C(c1cccs1)CS2,57.5% (active)
7,COc1cc(N=Cc2c(O)c3ccccc3oc2=O)c(OC)cc1Cl,20%
8,N#C/C(=C\c1cccnc1)C(=O)Nc1ccc(SC(F)F)cc1,7.81%
9,Fc1ccc(COc2cccc(-c3n[nH]c(=S)o3)c2)cc1,26.4%
10,Brc1ccccc1CN1CCC(Cc2ccccc2)CC1,3.24%
11,Cc1ccc(NC(=O)CSCC(=O)Nc2sccc2C#N)cc1,10.4%
12,CCc1ccc2oc(-c3ccc(N)cc3)nc2c1,89.6% (active)
13,O=C(c1ccco1)N1CCN(C(=S)Nc2cc(F)cc(F)c2)CC1,2.74%
14,CCc1cc(C(=O)Nc2nnc(C3CC3)s2)sc1C,2.73%
15,CCN(c1ccccc1)S(=O)(=O)c1cc2c(cc1C)n(C)c(=O)c(=O)n2C,-13.5%
16,CCOc1ccccc1C1CC(c2ccc(Cl)cc2)Nc2nc(N)nn21 (centres undefined),0.924%
17,COc1cccc(/C=C/C(=O)OCC(=O)N2CCN(c3ccccc3)CC2)c1,-5.84%
18,COc1ccc(-c2cc3ccc(OCc4nn[nH]n4)cc3oc2=O)cc1,39.6%
19,COc1ccc(NC(=O)C2COc3ccccc3O2)cc1 (centres undefined),-15.1%
20,CC(C)NC(=O)/C(C#N)=C\c1ccc(N(C)C)c(Br)c1,-4.03%
21,Cc1ccc(C)c(NC(=O)CSc2nc3c(oc4ccccc43)c(=O)n2-c2ccccc2)c1,-0.496%
22,CN1CCC(N(C)S(=O)(=O)c2ccc(NC(=O)c3cccc(C#N)c3)cc2)CC1,-1.55%
23,Cc1ccc(-n2c(-c3ccc(Cl)cc3)n[nH]c2=S)cc1,-0.548%
24,COc1cccc(C(=O)Nc2ccc(N3CCCC3)cc2)c1,96.4% (active)

row,SMILES,inhibition
1,COc1ccccc1CCNS(=O)(=O)c1cc2c3c(c1)C(C)C(=O)N3CCC2 (centres undefined),-8.53%
2,COc1ccccc1OCc1nc2ccccc2s1,94.1% (active)
3,COc1ccc(N=C(C)c2sc3ccccc3c2O)cc1,74% (active)
4,O=C(COC(=O)c1ncc(Cl)c(Cl)c1Cl)NC1CCS(=O)(=O)C1 (centres undefined),-7.58%
5,Nc1[nH]c(=S)nc2nc(-c3ccccc3)c(-c3ccccc3)nc12,-9.6%
6,Cc1ccc(-c2nc(CSCC(=O)NC3CCN(Cc4ccccc4)CC3)c(C)o2)cc1,-1.87%
7,c1ccc(Nc2nc(-c3ccncc3)cs2)nc1,80.4% (active)
8,CCOC(=O)c1cnc2[nH]c3ccccc3n2c1=O,78.1% (active)
9,O=C(Nc1ccc(N2CCCC2=O)cc1)c1cncc(Br)c1,-0.181%
10,COc1ccc([N+](=O)[O-])cc1-c1nc2ccccc2nc1-c1ccccc1,12.3%
11,COc1ccc(C/C(C)=N/NC(=O)c2cc(C)oc2C)cc1,-5.88%
12,Nc1ncc(-c2cc3ccccc3oc2=O)s1,84% (active)
13,Cc1ccc(S(=O)(=O)N2CCCCC2)cc1C(=O)N1CCN(CCO)CC1,4.2%
14,Cc1cccc(C)c1Nc1nnc(SCC(=O)Nc2sccc2C#N)s1,9.07%
15,O=C(c1ccc(S(=O)(=O)c2ccccc2)cc1)N1CCCCCC1,-5.04%
16,O=C(Nc1cccnc1Cl)c1cc(-c2ccccc2O)on1,-7.17%
17,Cc1cc(C(=O)N/N=C\C(Br)=C\c2ccccc2)c(C)o1,38.8%
18,COc1ccc(C(=O)Nc2ccc(F)cc2F)cc1,65.2% (active)
19,COc1ccccc1OCC(=O)O/N=C(\N)c1ccccn1,-6.27%
20,Cc1cc(C)nc(NC(=O)c2cccc([N+](=O)[O-])c2)c1,-2.37%
21,O=C(CNS(=O)(=O)c1ccc(Br)s1)NCc1ccc2c(c1)OCO2,-11.1%
22,COc1ccccc1NC(=O)CCC(=O)OC(C)C(=O)c1ccccc1 (centres undefined),-4.92%
23,CCCCNC(=O)c1ccccc1NC(=O)c1ccccc1N(C)S(C)(=O)=O,-5.03%
24,CC(Sc1nnc(-c2cccs2)n1C1CC1)C(=O)NCC1CCCO1 (centres undefined),-0.203%

row,SMILES,inhibition
1,Cc1ccn2cc(C(=O)NC3CCN(Cc4ccccc4)CC3)nc2c1,3.06%
2,CC(=O)NNc1cc(=O)c2c(=O)n(C)c(=O)n(C)c2[nH]1,5.83%
3,Cc1[nH]n(C(N)=S)c(=O)c1N=Nc1ccc(Cl)cc1Cl,95.6% (active)
4,Cc1ccc(C(=O)O/N=C(\N)c2ccccn2)cc1Cl,78% (active)
5,CC(=O)N1CCN(C(=O)c2cccc(S(=O)(=O)Nc3ccc(C)cc3)c2)CC1,-6.08%
6,CCCn1c(SCC(=O)c2ccc3c(c2)OCCO3)nnc1C(C)C,1.93%
7,CNC(=O)c1cc2c(ccc3ccccc32)oc1=N,-3%
8,O=C(NCCc1ccc(Cl)cc1Cl)c1cc([N+](=O)[O-])c[nH]c1=O,4.55%
9,N#Cc1c(N2CCCCC2)nc(N)c2c(N)nc(SCC(=O)O)cc12,70.8% (active)
10,CCOc1nnc(C)c2c(C)n(-c3cccc(Cl)c3)nc12,8.66%
11,Cc1cc(/C=N/NC(N)=O)c(C)n1C1CCCCC1,-15.2%
12,O=C(N/N=C/c1ccc([N+](=O)[O-])cc1)C(=O)N1CCCC1,-9.06%
13,Cn1c(CCN2CCCCCC2)nc2cc(NC(=O)Nc3ccccc3)ccc21,1.11%
14,CCCCNC(=O)N1CCN(S(C)(=O)=O)CC1,-11%
15,CCN(CC)c1ccc(S(=O)(=O)N2CCCCC2)cc1NC(=O)C1=COCCO1,-1.53%
16,O=C(Nc1nc2ccc([N+](=O)[O-])cc2s1)c1ccncc1,87.5% (active)
17,Cc1c(C(=O)N(C)CCc2cnn(C)c2)oc2c(F)cccc12,3.74%
18,Cc1cc(Nc2cc(N3CCN(C)CC3)nc(Sc3ccc(NC(=O)C4CC4)cc3)n2)n[nH]1,-3.96%
19,O=c1c(-c2ccccc2)cnc2n1CCS2,6.64%
20,Cc1ccc(NS(=O)(=O)c2ccc(C(C)C)cc2)cc1S(=O)(=O)N1CCOCC1,-8.64%
21,CC1(C)CC(N(Cc2ccccc2)C(=O)Cc2ccccc2)CCO1 (centres undefined),-3.89%
22,CCC(Cc1ccccc1)NC(=O)C1CCCCC1 (centres undefined),-7.47%

# — PubChem BioAssay AID2540 (Sanford-Burnham Center for Chemical Genomics, 2010)
